# Laboratory results taken from PubChem BioAssay (Tox21).
# Records with an inconclusive call do not appear. A call without a number means that no potency is given here. Active and inactive are the calls of the source. The call rests on the fitted dose curve.
# Target: Retinoic acid receptor RXR-alpha (Homo sapiens) (UniProt P19793)
# Assay: qHTS assay to identify small molecule agonists of the RXR signaling pathway (AID 1159527); further: nearly all actives have a fitted effect of over 35% in size
# Details: HEK293T RXRa-UAS-bla, beta-lactamase ratio, 16 h; series mostly up to 76.8 µM
# Description: U.S. Tox21 Program National Center for Advancing Translational Sciences [NCATS] NIH Chemical Genomics Center [NCGC] U.S. Environmental Protection Agency [EPA] National Institutes of Environmental Health Sciences [NIEHS] National Toxicology Program [NTP] U.S. Food and Drug Administration [FDA] Tox21 Assay Overview: The Retinoid X receptor (RXR), a nuclear hormone receptor expressed in liver, spleen, placenta, epidermis, central nervous system. These receptors are able to form homo and heterodimers with other nuclear receptors and due to this heterodimerizing ability, RXR functions as master regulators producing diverse physiological effects. Three subtypes of RXR exist; alpha, beta and gamma. Retinoid X receptor alpha (RXR-alpha) has potential roles in metabolic signaling pathways, skin alopecia, dermal cysts, cardiac development, insulin sensitization etc. Therefore screening environmental chemicals on RXR-alpha signaling can be used for the studies focused on such therapeutic applications. For quantification of RXR-alpha ligands signaling, GeneBLAzer RXR alpha-UAS-bla HEK 293T (Life Technologies, Carlsbad, CA) cells containing a beta-lactamase reporter-gene under control of Retinoid X receptor-alpha response element were used to screen Tox21 10K library.
# Tox21 Assay Protocol Summary: RXR-alpha HEK 293T cells were dispensed at 2,000 cells/6 uL of assay medium containing 2% charcoal-stripped FBS using a Multidrop Combi (ThermoFisher Scientific, Waltham, MA) dispenser. The assay was performed in black wall/clear-bottom 1536-well plates (Greiner Bio-One North America Inc. Monroe, NC). 9-cis retinoic acid was used as a positive control in the agonist mode screen. After the assay plates were incubated at 37 C and 5% CO2 for 5 hr, 23 nL of compounds dissolved in DMSO, positive controls or DMSO only were transferred to the assay plate by a Pintool station (Kalypsys, San Diego, CA). The assay plates were incubated at 37 C and 5% CO2 for 16 hr. One uL of LiveBLAzer B/G FRET substrate (Life Technologies) was added using a Flying Reagent Dispenser (Aurora Discovery, San Diego, CA) and the plates were incubated at room temperature for 2 hr. Fluorescence intensity (405 nm excitation, 460/530 nm emission) was measured using an Envision plate reader (PerkinElmer, Shelton, CT).
# Sequence of Retinoic acid receptor RXR-alpha (Homo sapiens) (P19793 whole entry, looked up): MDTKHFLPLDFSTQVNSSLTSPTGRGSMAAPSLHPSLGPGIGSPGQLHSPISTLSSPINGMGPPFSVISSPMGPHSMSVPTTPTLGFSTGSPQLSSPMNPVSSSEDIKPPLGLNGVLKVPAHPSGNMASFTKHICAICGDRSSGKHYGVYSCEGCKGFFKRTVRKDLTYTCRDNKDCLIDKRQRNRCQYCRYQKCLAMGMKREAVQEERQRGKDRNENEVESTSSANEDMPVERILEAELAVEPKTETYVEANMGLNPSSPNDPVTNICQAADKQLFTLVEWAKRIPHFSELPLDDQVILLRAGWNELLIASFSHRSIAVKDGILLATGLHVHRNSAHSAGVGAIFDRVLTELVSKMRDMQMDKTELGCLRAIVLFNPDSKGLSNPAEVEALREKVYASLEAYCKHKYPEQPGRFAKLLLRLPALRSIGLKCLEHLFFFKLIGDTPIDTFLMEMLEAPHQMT
row,Compound,Potency
1,CCC(OCCCOC)OC(C)=O (stereo not given),inactive
2,O=C=Nc1cccc(C(F)(F)F)c1,inactive
3,O=C(Nc1cccc2c(=O)cc(-c3nn[nH]n3)oc12)c1ccc(OCCCCc2ccccc2)cc1,inactive
4,O=C1NCCN1CCO,inactive
5,CCC(=O)OC,inactive
6,CC(=O)Oc1ccc([N+](=O)[O-])cc1CCl,inactive
7,CC(C)Nc1cccnc1N1CCN(C(=O)c2cc3cc(NS(C)(=O)=O)ccc3[nH]2)CC1,inactive
8,O=C1NC(=O)c2cc([N+](=O)[O-])ccc21,inactive
9,CC(C)(c1ccccc1)c1ccccc1,inactive
10,N#CCc1ccc(Cl)cc1Cl,inactive
11,NNC(=O)CP(=O)(c1ccccc1)c1ccccc1,inactive
12,C(=C\c1ccccc1)/c1ccccc1,inactive
13,Clc1cc(Cl)nc(Cl)n1,inactive
14,CCOC(=O)c1ccc(OCCN2C[C@H](O)[C@@H](O)[C@H](O)[C@H]2CO)cc1,inactive
15,CN(C)CCN1C(=O)c2ccccc2N(C)c2ccccc21,inactive
16,Nc1ncnc2c1ncn2[C@H]1CC[C@@H](CO)O1,inactive
17,CN1CC(=O)N2[C@H](c3ccc4c(c3)OCO4)c3[nH]c4ccccc4c3C[C@@H]2C1=O,inactive
18,CC(CO)CO,inactive
19,CN1C(=O)N(c2ccccc2Br)Cc2cnc(Nc3ccc4c(c3)OCC(CO)O4)nc21 (stereo not given),inactive
20,CCCCCCCCN,inactive

row,Compound,Potency
1,CCCCN(CCCC)C(C(N)=O)c1ccc(OC)cc1 (stereo not given),inactive
2,Cc1[nH]cnc1CN1CCc2c(c3ccccc3n2C)C1=O,inactive
3,CCCCN1CCCC1C(=O)Nc1c(C)cc(C)cc1C (stereo not given),inactive
4,CCCCCCCC/C=C\CCCCCCCCO,inactive
5,Cc1cc2c(OCC(CNC(C)(C)C)OC(=O)c3ccccc3)cccc2[nH]1 (stereo not given),inactive
6,COc1ncnc(NS(=O)(=O)c2ccc(N)cc2)c1OC,inactive
7,CCOc1ccccc1O[C@H](c1ccccc1)[C@H]1CNCCO1,inactive
8,Oc1cccc(Nc2ccccc2)c1,inactive
9,CN1C(C(=O)Nc2ccccn2)=C(O)c2sccc2S1(=O)=O,inactive
10,CC(C)=CC(=O)C=C(C)C,inactive
11,CC=C(Cl)Cl,inactive
12,CC(C)(C)C(=O)C(=O)O,inactive
13,O=C1CCCCCCCCCCOCCCCO1,inactive
14,Cc1cc(O)ccc1O,inactive
15,O=C(O)C[C@H](NC(=O)OCc1ccccc1)C(=O)O,inactive
16,c1ccc2c(c1)CCc1ccccc1N2,inactive
17,O=[N+]([O-])c1cc(C2CCCCC2)c(O)c([N+](=O)[O-])c1,inactive
18,C=COCC(C)C,inactive
19,COC(=O)CCS,inactive
20,CCC1CO1 (stereo not given),inactive
